Source: PubChem BioAssay

These compounds were tested against Albumin (Bos taurus) (UniProt P02769) (assay: compounds binding labelled BSA control protein – biochemical, small-molecule microarray, Alexa647 label, 635/667 nm fluorescence, artefact control for SMM control protein annotation, profiling panel (AID 1118;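 also: score merges 667 nm emission intensity and signal-to-noise per printed compound spot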)). Details: BSA-A647 binding, fluorescence 635 nm, higher = more signal.
Albumin (Bos taurus), sequence (P02769 whole entry, looked up): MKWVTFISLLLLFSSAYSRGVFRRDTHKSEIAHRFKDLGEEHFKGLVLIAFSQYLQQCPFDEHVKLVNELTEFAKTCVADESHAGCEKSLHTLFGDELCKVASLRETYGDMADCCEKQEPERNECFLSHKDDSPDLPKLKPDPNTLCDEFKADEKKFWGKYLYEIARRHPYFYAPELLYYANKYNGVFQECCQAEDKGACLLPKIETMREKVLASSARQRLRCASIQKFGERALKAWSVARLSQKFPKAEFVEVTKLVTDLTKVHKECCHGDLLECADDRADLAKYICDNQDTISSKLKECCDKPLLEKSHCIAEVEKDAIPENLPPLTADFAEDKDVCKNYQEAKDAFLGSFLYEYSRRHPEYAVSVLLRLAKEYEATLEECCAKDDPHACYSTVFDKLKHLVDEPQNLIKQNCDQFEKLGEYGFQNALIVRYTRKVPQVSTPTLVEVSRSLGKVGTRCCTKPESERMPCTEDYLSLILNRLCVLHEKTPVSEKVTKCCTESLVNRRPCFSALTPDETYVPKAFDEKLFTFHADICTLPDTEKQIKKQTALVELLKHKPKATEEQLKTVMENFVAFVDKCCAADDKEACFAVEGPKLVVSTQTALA

First: C=CCc1cccc([C@@H]2[C@@H](C)CC[C@H]3C(=O)N4[C@H](c5cccc(CC=C)c5)[C@@H](C)CC[C@H]4C(=O)N23)c1
Second: C=CCc1cccc([C@H]2N[C@H](C(=O)O)CC[C@@H]2C)c1
The composite z-score of the first is higher: 0.593 for the first, -0.595 for the second.

Compared with CCCCCCc1nc(C2CC2)c(C)c2c1[Si](C(C)C)(C(C)C)OC2, CC(C)[C@H]1NC(=O)[C@@]23C(=O)N[C@@H](Cc4ccccc4)C2[C@H](C)[C@@]2(C)O[C@H]2C3/C=C/C/C=C\CNC(=O)[C@H](C)NC1=O (some centres undefined) is higher in composite z-score: -1.57 for the first, -0.255 for the second.

Going from CC(C)(C)OC(=O)CC[C@]1(C(=O)NCCN2CCOCC2)N=C(c2ccc(OCCCO)cc2)O[C@H]1c1ccccc1CN=[N+]=[N-] to COC(=O)[C@@]1(Cc2ccccc2N=[N+]=[N-])N=C(c2ccc(OCCCO)cc2)O[C@H]1c1ccccc1CN=[N+]=[N-], the composite z-score falls from 0.433 to -0.487.

First: CCOC(=O)C[C@H]1[C@H](OC(=O)c2ccccc2-c2ccccc2)[C@@H](NC(=O)c2ccc(-c3ccccc3)cc2)c2cc(OCCCO)ccc2N1C(=O)Cc1ccc(OC)cc1
Second: C=CCC(OC(C)=O)[C@@H]1[C@@H](N(Cc2cc3ccccc3o2)C(=O)c2ccc(C)cc2)c2cc(OCCCO)ccc2N1C(=O)c1ccc2ccccc2n1 (some centres undefined)
The composite z-score of the first is lower: 0.0867 for the first, 0.659 for the second.

First: C=CCN1C(=O)[C@@]2(Cc3ccccc3)N=C(c3ccc(OCCCO)cc3)O[C@H]2c2ccccc21
Second: CN(C)C(=O)[C@@]1(Cc2ccccc2N=[N+]=[N-])N=C(c2ccc(OCCCO)cc2)O[C@H]1c1ccccc1CN=[N+]=[N-]
The composite z-score of the first is lower: 0.174 for the first, 0.972 for the second.

First: C=C(C(=O)CC[C@H](OC(=O)c1ccccc1-c1ccccc1C(=O)O)c1ccc(CO)o1)C(C)C
Second: C=C(CCCC)C(=O)CC[C@@H](OC(=O)c1cccnc1)c1cccc(OCCO)c1
The composite z-score of the first is higher: 0.178 for the first, -1.06 for the second.

Going from O=C(CS)NCCCCCNC(=O)[C@H]1C[C@H]2C(=O)N3CCC[C@H]3C(=O)N2[C@H]1c1ccc(O)cc1 to NC(=O)[C@H]1[C@@H]2C(=O)O[C@@H](c3ccccc3)[C@@H](c3ccccc3)N2[C@@H](c2ccc(O)cc2)[C@]12C(=O)Nc1ccc(C#CCCO)cc12, the composite z-score rises from -1.54 to 0.0103.

Compared with N#Cc1ccc(NN2C(C(O)CCc3ccccc3)C=CC3C(=O)N(c4ccccc4)C(=O)C32)cc1 (centres undefined), CCC1=C2CN(Cc3ccccc3Br)[C@@H]([C@@H](O)Cc3ccccc3)C2C=CCC1 (some centres undefined) is lower in composite z-score: 1.06 for the first, 0.714 for the second.

Compared with O=[N+]([O-])c1ccc(C[n+]2ccc3ccc(O)cc3c2)o1, O=C(NCc1ccccc1)c1ccc(Br)cc1[N+](=O)[O-] is lower in composite z-score: 0.895 for the first, 0.311 for the second.

Compared with Cc1ccc(S[C@]2(C(=O)NC(C)C)CC(=O)N(Cc3cc(C(F)(F)F)cc(C(F)(F)F)c3)[C@@H]2c2ccc(CO)cc2I)cc1, O=C1c2ccccc2[C@](Cc2ccccc2I)(C(=O)NCC(F)(F)F)[C@H](c2ccc(CO)cc2)N1Cc1ccccc1C(F)(F)F is higher in composite z-score: -1.25 for the first, 0.89 for the second.

Compared with C=C(COC)/C(=C/C[C@H](OC(C)=O)c1ccc(OCCO)cc1)c1cnc2ccccc2c1, CCCC=C(CCC)[C@@H](NS(=O)(=O)c1cccc(C(F)(F)F)c1)c1ccc(C(=O)OC)cc1 is lower in composite z-score: 0.0916 for the first, -0.0532 for the second.

Compared with COc1cc2c(cc1OC)CN(C(=O)[C@H]1[C@@H]3C(=O)O[C@@H](c4ccccc4)[C@@H](c4ccccc4)N3[C@@H](c3ccccc3OCCO)[C@]13C(=O)Nc1ccc(C#CC4(O)CCCCCC4)cc13)CC2, COCCOC(=O)N1C(=O)[C@@]2(c3cc(C#CCCO)ccc31)[C@H](c1ccc(O)cc1)N1[C@H](c3ccccc3)[C@H](c3ccccc3)OC(=O)[C@H]1[C@@H]2C(=O)Nc1nc2ccccc2s1 is lower in composite z-score: 0.168 for the first, 0.0742 for the second.

First: CC[C@H]1C2=C3C(CC[C@H]4C(OC)OC[C@](C)([C@@H]34)N(C(=O)OC(C)(C)C)C2)C(CO)C1CO (some centres undefined)
Second: CO[C@H]1COC(=O)[C@H](Cc2ccccc2)NC(=O)CC=C[C@@H](C)[C@H](OC)COC(=O)CC=C[C@@H]1C
The composite z-score of the first is higher: 1.05 for the first, -0.108 for the second.

Going from O=C1c2ccccc2[C@](Cc2ccccc2I)(C(=O)NCc2ccccc2)[C@H](c2ccc(CO)cc2)N1Cc1ccccc1C(F)(F)F to COC(=O)C1=CC(c2ccc(CO)cc2)=CC(c2cccs2)N(Cc2cccc(OC(F)(F)F)c2)C=C1C(=O)OC (centres undefined), the composite z-score rises from 0.609 to 1.09.

In the case of COCCOC(=O)N1C(=O)[C@@]2(c3cc(C#CCC(C(=O)OC)C(=O)OC)ccc31)[C@H](C(=O)N1CCN(c3ncccn3)CC1)[C@H]1C(=O)O[C@H](c3ccccc3)[C@H](c3ccccc3)N1[C@@H]2c1ccc(O)cc1, the composite z-score is reported as 0.752.
